# Inconclusive results are not listed. Entries that show only a call come without a potency. The source holds several records for some structures; these can differ, active in one and inactive in another. The source made the active and inactive calls. Unless noted, calls follow the shape of the full dose curve.
# Assay: qHTS assay to identify small molecule agonists of the hypoxia (HIF-1) signaling pathway (AID 1224846; active = well fitted activation curve with a large enough effect in the signal ratio in the repeat runs, not every such curve was filed as active; the % refers to the signal ratio)
# Details: HRE-bla ME-180 cells, beta-lactamase ratio, 17 h; series mostly up to 76.8 µM; activation: at the top concentration
# Outline: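 Reporter induction in HRE-bla ME-180 cells is taken as agonism: cells sit 5 hrs after plating, receive compounds or DMSO only, incubate 17 hrs at 37C under 5% CO2, and are loaded with CCF4-AM for beta-lactamase FRET measurement.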
row,SMILES,outcome
1,COC(=O)CCCCC(=O)OC,inactive
2,CCCCCNCCCCC,inactive
3,C=C(C)CC(C)(C)C,inactive
4,CC(=O)OC/C=C(\C)CCC=C(C)C,inactive
5,CC1(C)C(=O)N(Cl)C(=O)N1Cl,inactive
6,CC(=O)c1nccs1,inactive
7,CC(O)CNCC(C)O (centres undefined),inactive
8,Cc1ccccc1Cl,inactive
9,CO[Si](CCCNCCN)(OC)OC,inactive
10,Oc1ccc(Cc2ccccc2O)cc1,inactive
11,CCCN(CCC)C(=O)SCC,inactive
12,CC[N+](CC)(CC(=O)Nc1c(C)cccc1C)Cc1ccccc1,inactive
13,Cc1ccncc1,inactive
14,COc1c(Cl)ccc(Cl)c1C(=O)O,inactive
15,OCC(O)CS (centres undefined),inactive
16,CCOC(=O)CC(=O)OCC,inactive

# Assay: qHTS assay to identify small molecule agonists of H2AX - cell viability counter screen (AID 1224847); also: nearly all actives have a fitted effect of over 30% in size; also: potency is read from the fitted curve at half-maximal effect; as to activity change, negative = cytotoxicity: top concentration of the series differs between compounds
# Details: CHO-K1 viability, CellTiter-Glo luminescence, 3 h; series mostly up to 154 µM; activity change, negative = cytotoxicity: at the top concentration
# Outline: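 Cytotoxicity counter screen in wild-type CHO-K1 cells: a 3 hr compound treatment at 37C across 15 concentrations, followed by CellTiter-Glo luminescence to gauge viable cells.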
SMILES,Potency,"activity change, negative = cytotoxicity"
COC(=O)CCCCC(=O)OC,inactive,–
O=C(NCC1CCCCN1)c1cc(OCC(F)(F)F)ccc1OCC(F)(F)F (centres undefined),inactive,–
CCCCCNCCCCC,inactive,–
OB(O)O,inactive,–
C=C(C)CC(C)(C)C,inactive,–
O=[N+]([O-])c1cc(C(F)(F)F)ccc1Cl,inactive,–
CCCCCCC(=O)O,inactive,–
CC(=O)OC/C=C(\C)CCC=C(C)C,inactive,–
OC[C@H]1O[C@@H](Oc2ccc(O)cc2)[C@H](O)[C@@H](O)[C@@H]1O,inactive,–
CC1(C)C(=O)N(Cl)C(=O)N1Cl,inactive,–
CC(=O)c1nccs1,inactive,–
COc1ccc2cc3[n+](cc2c1OC)CCc1cc2c(cc1-3)OCO2,inactive,–
CC(O)CNCC(C)O (centres undefined),inactive,–
Cc1ccccc1Cl,inactive,–
CO[Si](CCCNCCN)(OC)OC,inactive,–
Oc1ccc(Cc2ccccc2O)cc1,inactive,–
CCCN(CCC)C(=O)SCC,inactive,–
CS(=O)(=O)c1ccc(Cl)cc1,inactive,–
CC[N+](CC)(CC(=O)Nc1c(C)cccc1C)Cc1ccccc1,inactive,–

SMILES,Potency,"activity change, negative = cytotoxicity"
COc1ccc([C@@H]2CC(=O)c3c(O)cc(O[C@@H]4O[C@H](CO[C@@H]5O[C@@H](C)[C@H](O)[C@@H](O)[C@H]5O)[C@@H](O)[C@H](O)[C@H]4O)cc3O2)cc1OC,inactive,–
C1CCCNCC1,inactive,–
NC(=O)NC(N)=O,inactive,–
O=[N+]([O-])c1ccccc1C(F)(F)F,inactive,–
CC(=O)OC(C)(C)C1CC=C(C)CC1 (centres undefined),inactive,–
CCCCCCCC(=O)O,inactive,–
CC(COCC(C)OC(=O)c1ccccc1)OC(=O)c1ccccc1 (centres undefined),inactive,–
Cc1ccncc1,inactive,–
COc1c(Cl)ccc(Cl)c1C(=O)O,inactive,–
CN=C(NC#N)NCCSCc1nc[nH]c1C,inactive,–
OCC(O)CS (centres undefined),inactive,–
CCOC(=O)CC(=O)OCC,inactive,–
COC(=O)/C=C\C(=O)OC,inactive,–
CC1=CC(=O)CC(C)(C)C1,inactive,–
CC(=O)CC(=O)N(C)C,inactive,–
O=c1n(CCCN2CCN(c3cccc(Cl)c3)CC2)nc2ccccn12,–,-0.5% [at 70.9 µM] (inactive)
N#CCC(=O)O,inactive,–
NC(=O)c1ncn([C@@H]2O[C@H](CO)[C@@H](O)[C@H]2O)n1,–,-10.1% [at 70.9 µM] (inactive)
c1cnc2c(c1)ccc1cccnc12,80.8 µM (active) and inactive,–
